About 300 (9.4%) of roughly 3,200 compounds showed activity. This is one part of a sample in which actives are shown more often than they occur.
System: A673/TR/shEF
Assay: cell viability (LOESS-normalised, relative to median of negative controls) (log2 ratio); higher = more viable cells (less compound effect), active = hit call of the paper (over 3 MAD below the median)
Conditions: treatment time: 72 h
Procedure, shortened: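 For three days, A673/TR/shEF Ewing sarcoma cells in 384-well plates (1,500 per well) were treated with library compounds at two or more concentrations or with DMSO controls, after doxycycline had been added or withheld 24 h beforehand to induce EWS-FLI1 shRNA knockdown. Viability was read by CellTiter-Glo luminescence on an Envision reader. The data were LOESS-corrected per plate, divided by the median of negative controls and log2-transformed.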

[1] = 0.25 µM, library screen: screen1, EWS-FLI1 expression: high (no doxycycline)
[2] = 0.25 µM, library screen: screen1, EWS-FLI1 expression: low (doxycycline-induced shRNA knockdown)
[3] = 2.5 µM, library screen: screen1, EWS-FLI1 expression: high (no doxycycline)
[4] = 2.5 µM, library screen: screen1, EWS-FLI1 expression: low (doxycycline-induced shRNA knockdown)
[5] = 0.25 µM, library screen: screen2, EWS-FLI1 expression: high (no doxycycline)
[6] = 0.25 µM, library screen: screen2, EWS-FLI1 expression: low (doxycycline-induced shRNA knockdown)
[7] = 2.5 µM, library screen: screen2, EWS-FLI1 expression: high (no doxycycline)
[8] = 2.5 µM, library screen: screen2, EWS-FLI1 expression: low (doxycycline-induced shRNA knockdown)
[9] = 0.103 µM, library screen: screen3, EWS-FLI1 expression: high (no doxycycline)
[10] = 0.103 µM, library screen: screen3, EWS-FLI1 expression: low (doxycycline-induced shRNA knockdown)
[11] = 0.308 µM, library screen: screen3, EWS-FLI1 expression: high (no doxycycline)
[12] = 0.308 µM, library screen: screen3, EWS-FLI1 expression: low (doxycycline-induced shRNA knockdown)
[13] = 0.926 µM, library screen: screen3, EWS-FLI1 expression: high (no doxycycline)
[14] = 0.926 µM, library screen: screen3, EWS-FLI1 expression: low (doxycycline-induced shRNA knockdown)
[15] = 2.8 µM, library screen: screen3, EWS-FLI1 expression: high (no doxycycline)
[16] = 2.8 µM, library screen: screen3, EWS-FLI1 expression: low (doxycycline-induced shRNA knockdown)
[17] = 8.3 µM, library screen: screen3, EWS-FLI1 expression: high (no doxycycline)
[18] = 8.3 µM, library screen: screen3, EWS-FLI1 expression: low (doxycycline-induced shRNA knockdown)
[19] = 25 µM, library screen: screen3, EWS-FLI1 expression: high (no doxycycline)
[20] = 25 µM, library screen: screen3, EWS-FLI1 expression: low (doxycycline-induced shRNA knockdown)
[21] = 0.025 µM, library screen: screen2, EWS-FLI1 expression: high (no doxycycline)
[22] = 0.025 µM, library screen: screen2, EWS-FLI1 expression: low (doxycycline-induced shRNA knockdown)
[23] = 25 µM, library screen: screen2, EWS-FLI1 expression: high (no doxycycline)
[24] = 25 µM, library screen: screen2, EWS-FLI1 expression: low (doxycycline-induced shRNA knockdown)

Measured: cell viability (log2)

COC(=O)c1c(Cl)c(Cl)c(C(=O)OC)c(Cl)c1Cl
inactive: [1] 0.0653 | [2] 0.0707 | [3] 0.0863 | [4] 0.122

CC1(C)C(=O)C=C[C@@]2(C)C1CC(=O)[C@@]1(C)C3=CC(=O)O[C@@H](c4ccoc4)[C@]3(C)CCC12 (stereo not given in full)
inactive: [1] 0.0432 | [2] 0.0348 | [3] 0.201 | [4] 0.163

CCOC([O-])=Nc1c[n+](N2CCOCC2)no1
inactive: [1] 0.0951 | [2] 0.0303 | [5] 0.227 | [6] 0.0663 | [3] 0.0784 | [4] 0.0384 | [7] 0.102 | [8] 0.116

CC1(C)O[C@H]2[C@H](O)C[C@](O)(C(N)=O)C[C@H]2O1
inactive: [1] -0.0199 | [2] -0.00566 | [3] 0.076 | [4] 0.0924

Oc1ccc2c(c1)OC[C@]1(O)Cc3cc(O)c(O)cc3[C@H]21
inactive: [1] 0.113 | [2] 0.129 | [3] 0.0951 | [4] 0.187

NC(C(=O)O)C(O)C(O)C(O)CO (stereo not given)
inactive: [1] 0.0607 | [2] 0.059 | [3] 0.025 | [4] 0.121

COc1ccccc1NC(=O)C1=C(C)NC(=O)NC1c1ccc(Cl)cc1 (stereo not given)
inactive: [1] 0.0563 | [2] 0.0447 | [3] 0.0428 | [4] 0.00886

O=C(CSc1nnc(Cc2ccccc2)o1)c1ccc(Cl)cc1
inactive: [1] 0.0547 | [2] 0.0748 | [3] 0.133 | [4] -0.101

C[C@H]1CC[C@@H](C(C)(C)O)CC2=C1CC[C@@H]2C
inactive: [1] -0.0585 | [2] 0.0603 | [3] 0.0212 | [4] 0.083

C[C@@H](Oc1cc(-c2cnn(C3CCNCC3)c2)cnc1N)c1c(Cl)ccc(F)c1Cl
inactive: [9] 0.0466 | [10] 0.078 | [11] 0.0248 | [12] 0.0309 | [13] 0.0194 | [14] 0.0561 | [15] -0.012 | [16] 0.0202 | [18] 0.0761 | [20] -0.0839
active: [17] -0.189 | [19] -1.08

COC(=O)C1=C(C)N=c2sc(=Cc3cccs3)c(=O)n2C1c1ccc(OC)cc1 (stereo not given)
inactive: [1] 0.0442 | [2] 0.034 | [3] 0.0701 | [4] 0.111

CNC(=O)c1cc2c(cn1)[nH]c1ccccc12
inactive: [5] 0.143 | [6] 0.0456 | [7] 0.152 | [8] 0.0711

CNC(=O)c1ccccc1Sc1ccc2c(/C=C/c3ccccn3)n[nH]c2c1
active: [17] -0.181 | [19] -0.513
inactive: [9] -0.00228 | [10] 0.0386 | [11] 0.0978 | [12] 0.044 | [13] 0.0712 | [14] 0.145 | [15] 0.0241 | [16] 0.188 | [18] 0.195 | [20] -0.0147

CC(C)=CCC[C@@H](C)[C@H]1CC[C@@]2(C)C3=C(CC[C@]12C)[C@@]1(C)CC[C@H](O)C(C)(C)[C@@H]1CC3
inactive: [1] 0.101 | [2] -0.00557 | [3] 0.158 | [4] 0.0178

O=C(O)CCCCCCCn1ccnc1
inactive: [1] 0.124 | [2] 0.0433 | [3] 0.168 | [4] 0.0749

CC1=C(Cl)C(O)=C(Cl)C(=O)C12Oc1cc(O)c(Cl)c(C)c1C2=O (stereo not given)
inactive: [1] 0.065 | [2] 0.0174 | [3] 0.111 | [4] 0.157

CC(=O)OC12CCCC(C)(CCC3C1CC3(C)C)C2 (stereo not given)
inactive: [1] 0.0248 | [2] -0.0723 | [3] 0.116 | [4] -0.0213

CC(=O)OC1(C)CCC23CC1C(C)(C)[C@@H]2CC[C@H]3C (stereo not given in full)
inactive: [1] 0.0148 | [2] 0.0289 | [3] 0.15 | [4] 0.0585

Cc1nc(N)sc1-c1ccnc(Nc2ccc(N3CCOCC3)cc2)n1
active: [15] -0.219 | [17] -0.377 | [19] -0.478 | [20] -0.719
inactive: [9] 0.0411 | [10] 0.00948 | [11] 0.0424 | [12] 0.0424 | [13] -0.0206 | [14] 0.0867 | [16] 0.0313 | [18] -0.083

COc1cccc(CN2CCN(Cc3cccc([N+](=O)[O-])c3)CC2)c1
inactive: [1] 0.0814 | [2] 0.112

CC(C)c1c(O)ccc2c1CC[C@H]1[C@@](C)(CO)CCC[C@]21C
inactive: [1] 0.0632 | [2] 0.204 | [3] 0.124 | [4] 0.239

COC(=O)Nc1nc2ccc(Sc3ccccc3)cc2[nH]1
active: [15] -0.667 | [17] -1.42 | [18] -0.611 | [23] -2.26 | [24] -0.937 | [19] -1.77 | [20] -0.629
inactive: [21] 0.076 | [22] 0.0311 | [9] 0.039 | [10] 0.0842 | [1] 0.0605 | [2] 0.108 | [5] 0.237 | [6] 0.0195 | [11] 0.0857 | [12] 0.103 | [13] 0.0228 | [14] 0.0229 | [3] 0.101 | [4] 0.0874 | [7] 0.103 | [8] 0.0543 | [16] -0.0556

COC(=O)c1ccccc1
inactive: [1] 0.0726 | [2] 0.05 | [3] 0.155 | [4] 0.0447

COc1ccc(NC(=O)/C(=C/c2cccs2)NC(=O)c2cccs2)cc1
inactive: [1] 0.0675 | [2] 0.0437 | [3] 0.0662 | [4] 0.0201

COC(=O)Nc1nc2ccc(C(=O)c3cccs3)cc2[nH]1
active: [1] -0.83 | [2] -0.22 | [5] -1.12 | [6] -0.105 | [3] -3.46 | [4] -1.25 | [7] -2.04 | [8] -0.699

CC(C(=O)O)c1ccc(C(=O)c2cccs2)cc1 (stereo not given)
inactive: [1] 0.0835 | [2] 0.0129 | [3] 0.155 | [4] -0.0021

COC(=O)Nc1nc2ccc(C(=O)c3ccccc3)cc2[nH]1
inactive: [21] 0.179 | [22] 0.0844 | [1] 0.0977 | [2] 0.025 | [5] 0.114 | [6] 0.0886
active: [3] -1.65 | [4] -0.988 | [7] -2.05 | [8] -0.641 | [23] -3.34 | [24] -1

CC(C(=O)O)c1cccc(C(=O)c2ccccc2)c1 (stereo not given)
inactive: [9] 0.106 | [10] 0.0412 | [1] 0.12 | [2] -0.0201 | [5] 0.204 | [6] 0.13 | [11] 0.093 | [12] 0.102 | [13] 0.0295 | [14] 0.058 | [3] 0.103 | [4] 0.0158 | [7] 0.122 | [8] 0.173 | [15] 0.145 | [16] 0.11 | [17] 0.0932 | [18] 0.0536 | [19] 0.0365 | [20] 0.131

CC(=O)O[C@H]1C[C@@H](OC(C)=O)C(C)(C)C2CC(=O)[C@]3(C)C(CC[C@@]4(C)[C@H](C(=O)O)OC(=O)C5OC543)[C@]21C (stereo not given in full)
inactive: [1] 0.123 | [2] 0.114 | [3] 0.0482 | [4] 0.118

CCC(=O)NCC1OC(n2cnc3c(NCc4ccccc4)ncnc32)C(O)C1O (stereo not given)
inactive: [5] 0.0412 | [6] 0.0737 | [7] 0.224 | [8] 0.113

COC(=O)C[C@H]1C(C)(C)C(=O)[C@@H]2CC3=C4CC(OC)O[C@@H](c5ccoc5)[C@]4(C)CCC3[C@@]1(C)C2=O (stereo not given in full)
inactive: [1] 0.115 | [2] 0.14 | [3] 0.0882 | [4] 0.172

COc1ccc(-c2coc3cc(OC(C)=O)cc(OC(C)=O)c3c2=O)cc1
inactive: [1] 0.0854 | [2] -0.00831 | [3] 0.156 | [4] 0.114

COc1c(O)cc2occ(-c3ccc(O)cc3)c(=O)c2c1O
inactive: [1] 0.15 | [2] 0.0261 | [3] 0.0979 | [4] 0.0895

CC(=O)O[C@H]1CC[C@]2(C)[C@H]3CC=C4[C@@H]5CC(C)(C)CC[C@]5(C(=O)O)CC[C@@]4(C)[C@]3(C)CC[C@H]2C1(C)C
inactive: [1] 0.0325 | [2] 0.0553 | [3] 0.0391 | [4] 0.0458

Cc1nnc(C(C)C)n1C1C[C@H]2CC[C@@H](C1)N2CC[C@H](NC(=O)C1CCC(F)(F)CC1)c1ccccc1 (stereo not given in full)
inactive: [9] 0.00773 | [10] 0.0537 | [11] 0.179 | [12] 0.0864 | [13] 0.11 | [14] 0.0142 | [15] 0.152 | [16] 0.0241 | [17] 0.00455 | [18] 0.0886 | [19] 0.0767 | [20] 0.0769

C=C1C(=O)OC2CC1C(OC(C)=O)C/C(C)=C/CC/C(C)=C\CCC2(C)O (stereo not given)
inactive: [1] 0.18 | [2] 0.0249 | [3] 0.0625 | [4] -0.139

O=C1c2ccc(O)cc2OC(c2cc(O)c(O)c(O)c2)C1O (stereo not given)
inactive: [1] 0.0896 | [2] 0.0484 | [3] 0.165 | [4] 0.11
